Results taken from PubChem BioAssay.
“And” between values parts separate entries of the source, which are not always exact repeats. Identical values can stand only once. The source made the active and inactive calls.

Experiments:
Albumin (Bos taurus) = Albumin (Bos taurus) (UniProt P02769); test: compounds binding labelled BSA control protein – biochemical, small-molecule microarray, Alexa647 label, 635/667 nm fluorescence, artefact control for SMM control protein annotation, profiling panel (AID 1118); settings: BSA-A647 binding, fluorescence 635 nm, higher = more signal;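 further: score merges 667 nm emission intensity and signal-to-noise per printed compound spot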
Sequence of Albumin (Bos taurus) (P02769 whole entry, looked up): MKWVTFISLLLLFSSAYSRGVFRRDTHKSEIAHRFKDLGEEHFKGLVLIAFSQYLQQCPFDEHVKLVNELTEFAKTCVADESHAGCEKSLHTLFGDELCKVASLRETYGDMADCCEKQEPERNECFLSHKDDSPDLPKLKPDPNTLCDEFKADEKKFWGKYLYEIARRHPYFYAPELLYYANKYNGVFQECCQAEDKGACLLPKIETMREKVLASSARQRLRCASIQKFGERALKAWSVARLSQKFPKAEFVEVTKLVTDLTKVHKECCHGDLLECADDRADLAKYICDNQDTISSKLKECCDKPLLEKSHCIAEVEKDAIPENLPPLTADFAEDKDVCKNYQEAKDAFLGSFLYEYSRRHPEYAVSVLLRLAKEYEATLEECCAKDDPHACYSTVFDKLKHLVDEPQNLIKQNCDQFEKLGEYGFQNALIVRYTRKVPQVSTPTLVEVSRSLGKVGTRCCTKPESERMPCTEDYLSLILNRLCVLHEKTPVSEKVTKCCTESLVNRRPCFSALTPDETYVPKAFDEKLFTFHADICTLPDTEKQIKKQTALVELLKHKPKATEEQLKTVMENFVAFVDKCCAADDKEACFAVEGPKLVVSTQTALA

[1] = probe aXIP binding to arrayed compounds – biochemical, NeuroSMM set, 635/667 nm fluorescence, primary screen (AID 1119); settings: small-molecule microarray, higher = more signal, called active from +8 up or from −8 down;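 further: probe is the protein aXip251-270 applied at 1 µg/mL to compound-printed slides; binding of probe to printed compounds measured as 667 nm fluorescence plus signal to noise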
[2] = probe aNOTCH3 binding on compound microarray – biochemical, small-molecule microarray, 635/667 nm fluorescence, primary screen (AID 1120); settings: higher = more signal;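 further: probe is a biotin-tagged antibody raised against NOTCH3 rather than NOTCH3 protein; score merges spot fluorescence near 667 nm with spot signal to noise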
[3] = probe aNOTCH2 binding on compound microarray – biochemical, small-molecule microarray, 635/667 nm fluorescence, primary screen (AID 1121); settings: higher = more signal;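 further: score merges feature fluorescence read at 667 nm with its signal to noise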
[4] = molecular target: Carbonic anhydrase 2 (Homo sapiens) (UniProt P00918); test: compounds binding carbonic anhydrase 2 – biochemical, small-molecule microarray, Alexa647-labelled CAII, profiling panel (AID 1122); settings: CAII-A647 binding fluorescence, higher = more signal
[5] = COS7 lysate on small-molecule microarray, probe aHis, 635 nm (AID 1123); settings: COS7 cell lysate, fluorescence, higher = more signal;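 further: z-score combines 667nm fluorescence intensity with signal-to-noise per printed compound spot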
[6] = probe aLAP1 signal on lysate-treated microarray – cell lysate, small-molecule microarray, COS7 lysate, primary screen (AID 1124); settings: probe aLAP1, fluorescence, higher = more signal;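 further: lysate comes from COS7 cells expressing LAP1 and is applied at 0.3 µg/mL; score merges spot fluorescence near 667 nm with signal-to-noise over triplicate slides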
Sam68 (KHDRBS1) = test: compounds binding KHDRBS1 protein – biochemical, small-molecule microarray, 635 nm fluorescence, primary screen (AID 1125); settings: higher = more signal;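 further: score merges 667 nm channel intensity with signal to noise over triplicate slides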
[7] = tested on: Chordin-like protein 2 (CHRDL2); test: compounds binding chordin-like 2 – biochemical, small-molecule microarray, 635 nm fluorescence, primary screen (AID 1126); settings: fluorescence 635 nm, higher = more signal;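 further: printed compound slides probed with Chrdl2 protein at 4 µg/mL for 1 h at 4 C; score merges 667 nm emission intensity with signal to noise over three replicate slides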
[8] = molecular target: Concanavalin-A (Canavalia ensiformis) (UniProt P02866); test: compounds binding concanavalin A lectin – biochemical, small-molecule microarray, Alexa647 label, 635 nm, artefact control for SMM control protein annotation, primary screen (AID 1127); settings: ConA-A647 binding fluorescence, higher = more signal;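 further: z combines 667 nm emission intensity with signal-to-noise across three replicate slides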
Sequence of Concanavalin-A (Canavalia ensiformis) (P02866 whole entry, looked up): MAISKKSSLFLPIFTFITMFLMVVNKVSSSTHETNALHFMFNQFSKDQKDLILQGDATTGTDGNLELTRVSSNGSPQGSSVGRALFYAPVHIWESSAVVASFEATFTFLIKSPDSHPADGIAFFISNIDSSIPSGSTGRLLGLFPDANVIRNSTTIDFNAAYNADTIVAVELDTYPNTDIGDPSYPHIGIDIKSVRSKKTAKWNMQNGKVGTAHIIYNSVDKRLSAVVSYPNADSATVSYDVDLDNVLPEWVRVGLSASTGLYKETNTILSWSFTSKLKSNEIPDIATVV

Compound	composite z-score (Albumin (Bos taurus))	composite Z-score [1]	composite z-score [2]	composite z-score [3]	composite z-score [4]	composite z-score [5]	composite z-score [6]	composite z-score (Sam68 (KHDRBS1))	composite z-score [7]	composite z-score [8]
C[N+](C)(C)CCCCNC(=O)[C@H]1C[C@H]2C(=O)N[C@@H](CCCC[N+](C)(C)C)C(=O)N2[C@H]1c1cccc(OCCO)c1	-0.741 and -0.3	2.4 (inactive) and 1.3 (inactive)	0.0533 and 0.245	-0.0974 and -0.131	0.851 and 0.463	1.38 and 1.49	0.848 and 0.953	0.25 and 1.32	1.17 and 1.53	0.744 and 1.05
CC(C)CON=C1C[C@@H](O)[C@@H](O)[C@@H]2[C@@H]3C(=O)N(c4cccc(Oc5ccccc5)c4)C(=O)[C@@H]3CC[C@H]12	0.529	-0.116 (inactive)	-0.0077	-0.118	0.315	0.328	-0.216	0.594	0.22	0.882
COC(=O)C1=C(C)N(Cc2ccccc2)C2=C3C(=O)N(C)C(=O)[C@@H]3[C@@](O)(C(=O)OC)C(=O)N2[C@@H]1c1ccccc1	0.0056 and 0.0685	0.204 (inactive) and -0.12 (inactive)	0.134 and -0.101	-0.151 and -0.0619	0.422 and -0.123	-0.332 and -0.0088	1.36 and 0.499	-0.239 and 0.267	0.37 and 0.38	0.17 and 0.178
C=CCN(CCCC)C(=O)C(c1cccs1)N(C(=O)/C=C\C(=O)O)c1c(Cl)cccc1CO (stereo not given)	-0.854 and -0.198	-0.089 (inactive) and 0.339 (inactive)	-0.589 and -0.431	-0.162 and -0.147	-0.3 and 0.0384	-0.99 and -0.632	-0.307 and 0.993	-0.843 and -1.73	-4.02 and -2.94	-3.43 and -2.5
O=c1n(-c2ccccc2)c(=O)n2n1CC[C@@H]1C(=NOC[C@@H](O)COCc3ccco3)[C@H]3O[C@H]3[C@@H](O)[C@@H]12	-0.73 and 0.143	-0.014 (inactive) and 0.545 (inactive)	-0.173 and -0.268	-0.122 and -0.174	-0.14 and 0.0148	-0.251 and -0.862	-0.0025 and -0.111	0.623 and -0.34	1.31 and 0.628	-0.331 and 0.101
CC(C)=NOC[C@@H](O)COCc1ccco1	-0.206	1.56 (inactive)	-0.0328	-0.132	-0.637	-0.115	-0.353	-2.3	0.397	-0.703
C=CCN(C(=O)C(c1cccs1)N(C(=O)/C=C\C(=O)O)c1c(Cl)cccc1CO)C(C)(C)C (stereo not given)	-0.693 and -0.455	0.0333 (inactive) and 0.242 (inactive)	-0.538 and -0.562	-0.125 and -0.182	0.884 and 0.936	-0.625 and -0.42	-0.766 and -0.131	-1.95 and -0.769	-2.35 and -3.64	-1.12 and -0.782
CC(C)N1CC=CC23O[C@@H]4C=CCCOC(=O)C4[C@H]2C(=O)N(C(C)CO)[C@@H]3C1=O (stereo not given in full)	-0.579 and 0.131	0.238 (inactive) and 0.848 (inactive)	-0.222 and -0.215	0.502 and -0.221	0.958 and 0.808	1.24 and -0.13	0.866 and -0.361	0.967 and -0.516	-2.61 and -1.23	0.0938 and -1.42
C=C[C@H](C)[C@H](O)c1ccc(O)c2ccccc12	-0.401 and 0.473	0.0296 (inactive) and -0.906 (inactive)	-0.36 and -0.229	-0.109 and -0.114	0.137 and 0.349	-0.0769 and 0.283	-0.055 and -0.15	-0.512 and -0.791	-0.14 and -0.152	-1.05 and -0.559
CC(C)CCN1CCc2nc(-c3ccccc3)c3c(c2C1)CO[C@@H](C)C3	0.69	-0.835 (inactive)	-0.0362	-0.16	0.15	0.463	-0.616	1.06	0.656	0.263
C=CCN(CCCCC)C(=O)C1N(CCOCCO)C(=O)C2C(C(=O)O)C3C=CC21O3 (stereo not given)	0.92 and -1.47	2.54 (inactive) and -0.487 (inactive)	-0.496 and -0.461	-0.195 and -0.189	0.853 and 0.794	-0.568 and 0.294	-0.615 and 1.6	-3.26 and -1	-2.12 and -3.36	-1.88 and -1.67
C=CCN(CCCC)C(=O)C1N(c2ccc(CCO)cc2)C(=O)C2C(C(=O)O)C3C=CC21O3 (stereo not given)	-0.196 and -1.75	-0.708 (inactive) and -0.319 (inactive)	-0.454 and -0.477	0.0039 and -0.14	0.809 and 0.91	0.253	-1.05 and -0.525	-1.48 and -0.741	-3.26 and -3.79	-1.74 and -2.64
CCN1C(=O)[C@H]2[C@H]3[C@H](O)[C@H](O)CC(=NOC)[C@@H]3CC[C@H]2C1=O	-0.311	-0.791 (inactive)	0.0297	-0.0681	-0.317	-0.417	-0.375	-0.478	0.508	-0.0569
CC(CO)N1C(=O)[C@@H]2C3C(=O)OCCC=C[C@H]3OC23C=CCN(CCN2CCOCC2)C(=O)[C@@H]13 (stereo not given in full)	0.417 and -0.264	0.102 (inactive) and -0.135 (inactive)	-0.225 and 0.604	-0.113 and -0.147	0.819 and 0.787	-0.144 and 2.41	-0.657 and 0.721	-0.495 and 1.14	-0.184 and -0.565	0.116 and 0.686
